Experimental data published in ChEMBL document CHEMBL3433997, “St. Jude Leishmania screening dataset” (2016).

Columns and labels:
Format in all cases: functional
[1] = molecular target: Solute carrier family 2, facilitated glucose transporter member 1 (Homo sapiens) (UniProt P11166); assay: ST_JUDE_LEISH: Cytotoxicity at 2uM final concentration against transgenic Leishmania Mexicana promastigotes LmGLUT1 that are glucose transport deficient and complemented with the human glucose transporter GLUT1. Activity is measured by DNA content using SYBR green in vitro
Solute carrier family 2, facilitated glucose transporter member 1 (Homo sapiens), sequence (P11166 whole entry): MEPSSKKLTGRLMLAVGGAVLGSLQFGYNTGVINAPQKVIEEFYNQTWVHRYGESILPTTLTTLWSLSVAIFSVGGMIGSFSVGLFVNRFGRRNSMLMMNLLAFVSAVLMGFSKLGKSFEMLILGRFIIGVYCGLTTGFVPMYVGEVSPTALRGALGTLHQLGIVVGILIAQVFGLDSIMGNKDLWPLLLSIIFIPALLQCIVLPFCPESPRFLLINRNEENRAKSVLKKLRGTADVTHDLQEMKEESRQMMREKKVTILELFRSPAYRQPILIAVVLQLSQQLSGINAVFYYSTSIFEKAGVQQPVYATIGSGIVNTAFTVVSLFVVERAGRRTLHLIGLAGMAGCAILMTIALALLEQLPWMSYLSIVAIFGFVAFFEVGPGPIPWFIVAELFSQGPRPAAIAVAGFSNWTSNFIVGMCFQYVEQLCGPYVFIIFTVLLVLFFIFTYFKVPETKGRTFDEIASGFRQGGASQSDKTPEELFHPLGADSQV

[2] = molecular target: Hexose transporter 1 (Plasmodium falciparum) (UniProt O97467); assay: ST_JUDE_LEISH: Cytotoxicity at 2uM final concentration against transgenic Leishmania Mexicana promastigotes LmPfHT that are glucose transport deficient and complemented with the Plasmodium falciparum hexose transporter. Activity is measured by DNA content using SYBR green in vitro
[3] = molecular target: Glucose transporter (Leishmania mexicana) (UniProt O61059); assay: ST_JUDE_LEISH: Cytotoxicity at 2uM final concentration against transgenic Leishmania Mexicana promastigotes LmGT2 that are glucose transport deficient and complemented with the L. Mexicana glucose transporter 2. Activity is measured by DNA content using SYBR green in vitro

SMILES	inhibition [1] [%]	inhibition [2] [%]	inhibition [3] [%]
Cn1c(=O)c(-c2c(Cl)cccc2Cl)cc2cnc(Nc3ccc(N4CCOCC4)cc3)nc21	34.6	41	11.6
O=[N+]([O-])c1ccc(C(O)CNCCc2ccccc2)cc1OCc1ccccc1 (stereo unspecified)	14.1	14	15
COc1ccc2ccccc2c1CNCC1CCN(CC2CCCCC2)CC1	1.54	-0.57	-1.88
COc1ccc(CNc2nccc3ccc(-c4ccc(N)nc4)cc23)cc1	-2.02	-0.06	-0.73
COc1cc(-c2nc3c4ccccc4c4ccccc4c3[nH]2)cc(OC)c1OC	1.82	1.28	1.58
CNCCNCc1ccc(-c2ccc(-c3nc4cc(F)ccc4[nH]3)cc2)cc1	0.55	0.64	0.13
CCCCn1c(Sc2ccc(C#N)c([N+](=O)[O-])c2)nnc1-c1ccc(OC)cc1	3.24	2.64	0.78
Cc1ccc(NC(=O)c2ccc3ncccc3c2)cc1OC1CCN(C(C)C)C1 (stereo unspecified)	8.85	10.2	9.34
CN1CCN(c2ccc(-c3cc(-c4ccncc4)c(-c4ccc(Cl)c(O)c4)o3)cc2)CC1	-0.86	0	-1.14
CCOc1cc(C(=O)NCCN(CC)c2cccc(C)c2)ccc1-c1nc2cc(Cl)ccc2[nH]1	3.14	1.88	1.84
CN1CCCN(Cc2ccc(-c3ccc(NC(=O)c4cccc(Cl)c4)cc3)cc2)CC1	0.35	-1.66	-0.18
CCN(CC)CCCC(C)Nc1ccnc2cc(C#N)ccc12 (stereo unspecified)	-0.82	-2.04	-3.31
CCNc1cc(C)nc(Nc2ccc(NC(=O)c3ccccc3Cl)cc2)n1	6.51	8.33	5.34
Nc1nc(Nc2cccc(O)c2)nc2ccccc12	6.67	9.29	1.22
CCNc1cc(C(=O)N[C@@H](Cc2ccccc2)[C@H](O)CNCC(C)C)cc(N2CCCC2=O)c1	2.24	1.42	-1.69
CN1CCN(CCCN(Cc2ccc(-c3cccc(CNCc4ccc5c(c4)OCO5)c3)cc2)C(=O)NC2CCCCC2)CC1	4.38	1.35	0.88
COc1ccc2nccc([C@@H](O)CN3CCC(NCc4ccc5c(c4)NC(=O)CS5)CC3)c2n1	0.52	2.86	-3.81
CC[C@H]1CN(Cc2ccco2)CC[C@H]1CCCc1ccnc2ccc(O)cc12	4.7	4.86	4.42
O=C(/C=C/c1ccc(Cl)c(Cl)c1)NCCCCCN1CCCN(C(=O)Nc2cccc(C(F)(F)F)c2)CC1	3.99	2.84	3.62

SMILES	inhibition [1] [%]	inhibition [2] [%]	inhibition [3] [%]
Cc1nnsc1C(=O)Nc1cccc(-c2cccc(-c3nc4cc(C(F)(F)F)ccc4[nH]3)c2)c1	6.42	6.2	6.93
CC1CCN(Cc2c(O)ccc3c(O)c(-c4nc5ccccc5s4)c(=N)oc23)CC1	0.12	0.79	-0.56
FC(F)(F)c1ccc(NC(=S)N2CCC(CCN3CCC(c4c[nH]c5ccccc45)CC3)CC2)cc1	5.27	3.8	5.31
N#Cc1ccc(-c2cnc3ccc(NCCc4cccnc4)nn23)cc1	-0.81	-0.84	0.25
c1cn(-c2ccc(CNc3nccc(Nc4ccc(OCCN5CCOCC5)cc4)n3)cc2)cn1	-0.35	-0.43	0.98
Cc1sc(C)c(C(F)(F)F)c1CNCCCNc1cc(=O)c2ccccc2[nH]1	4.01	4.67	4.27
NCCNc1ccnc2cc(Cl)ccc12	0.54	1.61	1.05
Oc1cc2c(cc1CN1CCN(Cc3cccs3)CC1)CCC2	0.97	-0.33	2.76
COc1ccc(CNCCc2cccs2)cc1-c1ccc(S(=O)(=O)NCCN2CCCC2)cc1	5.85	5.79	2.85
Cn1c(N)c(C(=O)CSc2ncc(-c3ccc(F)cc3)n2Cc2ccccc2)c(=O)n(C)c1=O	2.53	1.62	3.15
O=C(c1csc(-c2cccnc2)n1)N1CCc2cc3nccc(N4CCN5CCC[C@H]5C4)c3cc21	15	8.81	5.59
O=C(Nc1cccc(-c2csc(-c3nc4ccccc4[nH]3)c2)c1)c1ccncc1	11.6	8.89	6.69
Cc1cc(F)ccc1-c1nc(NCCCN2CCCC2=O)nc2c1ccc(=O)n2-c1c(F)cccc1F	15.4	12.9	11.1
Cc1noc(C)c1-c1cccc(CNCc2cccc(-c3ccc(-c4nc5cc(C(F)(F)F)ccc5[nH]4)s3)c2)c1	0.65	7.93	5.87
COc1ccc(NC(=O)C2c3ccccc3C(=O)N(CC(C)C)C2c2cccs2)cc1OC (stereo unspecified)	-0.36	0.34	0.28
Cc1cc(N[C@@H](CC(C)C)C(=O)NCCc2ccccc2)nc(NCCc2cccs2)n1	5	7.09	5.46
COc1ccc(CCNCCCCCNCCc2ccc(Cl)cc2)cc1OC	7.58	6.09	6.63
O=C(NC1CCN(CCN2CCc3ccccc3CC2)CC1)c1ccc(-c2ccc(C(F)(F)F)cc2)cc1	5.74	9.69	4.56
